Most compounds without a hit are left out; they make up all but 10% or so of the library.
Luciferase inh: inhibitors of firefly (Photinus pyralis) luciferase; Potency, µM (top dose mostly 115 µM), actives largely listed as inhibitors; P08659; purified P. pyralis luciferase, luminescence, biochemical; 76,000 compounds, 2.5% hits; also: nearly all actives have a fitted effect of over 65% in size
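Luminescence read by CCD imaging after purified firefly luciferase (10nM final) was added to substrate buffer holding 10uM D-luciferin and 10uM ATP, pH 7.5, pre-dosed with compound.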
HEK293 tox: HEK 293 cell cytotoxicity | HEK 293 viability, ATP luminescence (CellTiter-Glo), 48-72 h | Potency, µM (series often up to 115 µM), inactives show at the top dose activity change, negative = cytotoxicity, hits mostly inhibitors | 94,000 compounds, 6.6% hits; also: nearly all actives have a fitted effect of over 60% in size
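HEK 293 cells at 250 cells/well were exposed to compounds by pintool transfer for 48 or 72 hr at 37 degree Celsius, 5% CO2. Viability was read as ATP-coupled luminescence with CellTiter-Glo after 10 min at room temperature.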
NIH3T3 tox: NIH 3T3 cell cytotoxicity. NIH 3T3 viability, CellTiter-Glo ATP luminescence, 48-72 h. Potency, µM (top dose mostly 96.7 µM), for inactives: at the highest dose activity change, negative = cytotoxicity, hits mostly inhibitors. 94,000 compounds, 4.3% hits. AID 1345082; also: nearly all actives have a fitted effect of over 55% in size
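Viability of NIH 3T3 cells after 48 or 72 hr compound treatment at 37 °C was assessed by CellTiter-Glo, with luminescence imaged following a 10 min room-temperature step.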
hNpr1 antagonist: human Npr1 receptor antagonism; P16066; HEK293 hNpr1 GloSensor cGMP, ANP-stimulated luminescence; Potency, µM (top dose mostly 46.3 µM), inactives show at the highest dose activity change, negative = inhibition, most hits filed as inhibitors; 76,000 compounds, 1.6% hits; calls by dose curve; also: nearly all actives have a fitted effect of over 60% in size
Target sequence (P16066 whole entry, looked up): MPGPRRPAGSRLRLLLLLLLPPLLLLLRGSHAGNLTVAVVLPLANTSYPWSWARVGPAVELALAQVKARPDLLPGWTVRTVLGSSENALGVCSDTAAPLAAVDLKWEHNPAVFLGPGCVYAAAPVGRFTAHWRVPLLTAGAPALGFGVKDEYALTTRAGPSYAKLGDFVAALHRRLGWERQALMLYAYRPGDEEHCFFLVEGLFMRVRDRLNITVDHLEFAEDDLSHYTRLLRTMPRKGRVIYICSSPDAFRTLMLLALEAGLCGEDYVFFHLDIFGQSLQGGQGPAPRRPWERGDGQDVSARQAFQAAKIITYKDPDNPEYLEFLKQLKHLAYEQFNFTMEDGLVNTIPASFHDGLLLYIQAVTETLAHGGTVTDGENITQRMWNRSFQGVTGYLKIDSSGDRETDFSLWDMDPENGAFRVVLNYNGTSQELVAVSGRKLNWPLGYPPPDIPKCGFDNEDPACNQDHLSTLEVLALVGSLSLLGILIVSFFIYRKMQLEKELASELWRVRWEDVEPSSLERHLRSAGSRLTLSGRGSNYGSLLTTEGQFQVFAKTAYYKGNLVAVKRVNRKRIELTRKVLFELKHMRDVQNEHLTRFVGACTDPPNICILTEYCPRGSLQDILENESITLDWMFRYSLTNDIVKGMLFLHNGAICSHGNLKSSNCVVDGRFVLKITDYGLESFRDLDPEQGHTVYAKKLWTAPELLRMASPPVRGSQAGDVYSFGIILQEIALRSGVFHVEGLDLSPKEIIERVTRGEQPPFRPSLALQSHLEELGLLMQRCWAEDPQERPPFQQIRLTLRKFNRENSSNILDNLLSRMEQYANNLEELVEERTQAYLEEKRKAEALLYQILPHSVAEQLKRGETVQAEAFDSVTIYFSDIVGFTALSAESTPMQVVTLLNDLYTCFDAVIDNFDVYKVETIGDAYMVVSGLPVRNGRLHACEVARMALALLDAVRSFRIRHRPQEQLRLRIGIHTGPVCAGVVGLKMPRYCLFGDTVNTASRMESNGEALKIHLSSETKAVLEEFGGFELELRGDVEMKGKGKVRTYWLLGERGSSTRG
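Compound pre-incubated 30 min at room temperature on GloSensor-loaded HEK293 cells stably carrying hNpr1 and the pGS-40F cGMP biosensor. Stimulation uses hNppA at 0.1 nM final; luminescence is taken at baseline and 20 min post-agonist.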
GPT2 inh: GPT2 alanine aminotransferase inhibition | Q8TD30 | Recombinant GPT2, coupled pyruvate oxidase/HRP Amplex Red fluorescence | Potency, µM (top dose mostly 57.7 µM), without a hit: top-dose activity change, negative = inhibition, actives largely listed as inhibitors | 100,000 compounds, 0.25% hits; also: nearly all actives have a fitted effect of over 60% in size
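Fluorescence read-out: pyruvate from GPT2 turnover coupled to pyruvate oxidase, HRP and Amplex Red (0.2mM ThPP, 0.2U/mL PO and HRP, 50uM Amplex final). Substrates 250uM a-KG, 2mM L-alanine; enzyme 10ng/uL; 30 min RT.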
Starred values were filed as active, the others as inactive; i = inactive; ? = inconclusive; · = no result shown; ! = repeats disagree; [ ] = another dose, or the depositor's remark. Unless noted, calls follow the shape of the dose curve; as a rule, active = well fitted curve in the direction sought with a large enough effect; inconclusive = small, poorly fitted or top-dose-only effect, or another doubt; inactive = no such curve, though single readings can be large; an effect the other way counts as inactive or inconclusive. % is scaled to controls: 0 for no effect and ±100 for the full control effect; potency is read from the fitted curve at half-maximal effect.

SMILES	Luciferase inh	HEK293 tox	NIH3T3 tox	hNpr1 antagonist	GPT2 inh
CN1C(=O)CCC2(CNC(=O)c3ccncc3)CCCC=C12 (stereo unspecified)	i	0%	0%	7%	-20%
O=C(Nc1cccc(Cl)c1)C1CCN(C(=O)c2ncn3c2COC(c2ccc(F)cc2)C3)CC1 (stereo unspecified)	?	?	-10%	?	i
CC(C)(C)c1nc(C(=O)NCCc2ccc(Cl)cc2)n2ccncc12	·	35µM*	?	·	-23%
COc1ccc(-c2ccc(C(=O)N3CCN(C(=O)c4ccccc4C)CC3)cc2)nn1	·	-5%	i	·	·
Cc1ccc(NC(=O)Cn2ccn3nc(-c4ccccc4)c(CO)c3c2=O)c(C)c1	i	45µM*	?	-11%	-2%
CN(CCc1ccccc1)CC[C@@H]1CC[C@H](O)[C@@H](C(=O)N(C)Cc2ccccc2)O1	i	?	?	-4%[70.6 µM]	-3%[88.5 µM]
COCCn1ncc(N2CCC(C(=O)Nc3ccc(-c4nc5c(C)cccc5[nH]4)cc3)C2)cc1=O (stereo unspecified)	·	i	-12%	·	i
COc1cccc(CN2CCc3c(cc(C(=O)Nc4ccccc4)n3C)C2)c1	16µM*	45µM*	?	-26%	?
COc1ccc(-c2nc(C)nc3c2CN(C(=O)C2CC2)CC3)cc1	·	-11%[172 µM]	-16%[138 µM]	·	i
Cc1ccc(-c2cnc([C@@H]3COCCN3CC3CC3)[nH]2)cc1	i	63µM*	-19%[174 µM]	3%[70.6 µM]	i
O=C(Nc1cc(-c2ccccn2)nn1-c1ccccc1)C1CC1	·	-5%[172 µM]	-9%[138 µM]	·	2%[88.5 µM]
O=C(NCCn1ccn2nc(-c3ccc(F)cc3)cc2c1=O)c1n[nH]c2c1CCCC2	0.4µM*	?	?	?	i
CC1CCC(NC(=O)c2cc3n(n2)CC(c2ccc4c(c2)OCO4)OC3)CC1 (stereo unspecified)	i	22µM*	?	-9%	i
CN1CCCC2(C1)CN(C)c1ccc(C(=O)NCCOc3ccccc3)cc12 (stereo unspecified)	i	?	?	0%[70.6 µM]	-6%[88.5 µM]
Fc1ccc(-c2ccc3ncc(Nc4ccccn4)n3n2)cc1	i	89µM*	?	-13%[70.6 µM]	-20%[88.5 µM]
N#Cc1cccnc1-c1ccc(C(=O)N2CCC(NC(=O)Cc3cccc(Cl)c3)CC2)cc1	·	?	?	·	-6%
O=C(c1cccnc1)N1CC(Oc2ccc(-c3noc(-c4ccccc4)n3)cc2)C1	?	?	-15%	11µM*	i
O=C(C1CCCN1C(=O)c1ccc(C(F)(F)F)cc1)N1CCC(c2nc3ccncc3[nH]2)C1 (stereo unspecified)	·	-3%	i	·	i
CN1CC(=O)N(c2ccccc2F)Cc2c(NCCc3ccc(Cl)cc3)ncnc21	i	45µM*	40µM*	-15%	-9%
COc1ccc(NC(=O)Cn2c(N3CCCCC3)nc(C)c(C)c2=O)cc1Cl	i	25µM*	?	-11%	i
CC(Oc1ccccc1)C(=O)Nc1cnc(-c2cccc(Cl)c2)nc1 (stereo unspecified)	i	?	?	-23%	-16%
CCN1c2cc(C(=O)Nc3ccc(F)c(F)c3)ccc2C(=O)N2CCCCC21 (stereo unspecified)	i	40µM*	?	0%	4%
COCCNC(=O)C1CCCCN1Cc1ccc(-c2ccccc2OC)cc1 (stereo unspecified)	·	45µM*!	?	·	·
COCCNC(=O)[C@H]1C[C@H](Oc2ccccc2)CN1Cc1cccc(C)c1	i	13µM*	-24%	0%	2%
Cc1ccc([S+](=O)([O-])N2CCC[C@@H]2C(=O)N2CCCC(c3nc4ccncc4[nH]3)C2)cc1 (stereo partly specified)	·	i	-5%	·	-1%
SMILES	Luciferase inh	HEK293 tox	NIH3T3 tox	hNpr1 antagonist	GPT2 inh
COc1ccc2ccc(OCc3nc(C(=O)N4CCCC(C)(CO)C4)co3)cc2c1 (stereo unspecified)	?	?	?	11µM*	?
COc1ccc(-c2ccc3ncc(Nc4cccc(N[S+](C)(=O)[O-])c4)n3n2)cc1OC	40µM*	?	?	-2%	?
COc1ccccc1-c1nc2nccc(-c3ccc(Cl)cc3)n2n1	i	?	-9%	-8%	-14%
CC(C)c1ccc(S(=O)(=O)N2CCC3(CCCNC3)C2)cc1 (stereo unspecified)	i	?	?	8%	i
O=C(C1CCN([S+](=O)([O-])c2cccc(C(F)(F)F)c2)CC1)N1CCC(N2CCOCC2=O)CC1	·	?	-28%	·	?
CCOC(=O)NC1CCCN(Cc2cccc(-c3ccc(C)c(Cl)c3)c2)C1 (stereo unspecified)	·	40µM*	?	·	i
COc1cccc(-c2cc3c(=O)n(CCNC(=O)c4cc(F)ccc4F)ccn3n2)c1	7.1µM*	?	?	?	-14%
COc1ccc(OC)c(CN2CC(Oc3ccccc3C(=O)NCc3ccccc3)C2)c1	i	32µM*	?	-25%	0%
O=C(c1ccc(Oc2ccccc2)cc1)N1CCNc2cnc(Nc3cccc(C(F)(F)F)c3)nc2C1	i	22µM*	25µM*	?	0%
O=C(NC1CCCCCC1)C1CCCCN1Cc1ccc(-c2ccsc2)cc1 (stereo unspecified)	·	?	-34%	·	5%
Cc1cc(C)n(Cc2ccc(C(=O)N3CCCCCC3c3nnc(-c4ccccc4)o3)o2)n1 (stereo unspecified)	·	?	?	·	i
O=C(c1ccc(C(F)(F)F)cc1)N1CCCN(c2ccc3nnc(C4CC4)n3n2)CC1	·	-7%	-30%	·	·
CCCCn1c(=O)c(C(=O)NCC2CCCCC2)nc2cccnc21	·	35µM*	?	·	-23%
c1ccc(OCCNc2nc(-c3cccnc3)nc3c2CCNCC3)cc1	i	?	32µM*	?	i
C[S+](=O)([O-])c1ccc(-c2cnc3[nH]cc(CC(=O)N4CCOCC4)c3c2)cc1	i	-3%[172 µM]	45µM*	0%[70.6 µM]	-5%[88.5 µM]
O=C(c1ccsc1)N1CCC(Oc2cccc(F)c2)C1 (stereo unspecified)	i	?	-16%	0%	i
CN1C[C@@H](NC(=O)Nc2ccccc2)C[C@H]1c1nc(-c2ccccc2)no1	i	?	-34%[138 µM]	-10%[70.6 µM]	i
O=C(Cc1ccc(F)cc1)N1CCC(C(=O)N2CCCC2c2nc3ccncc3[nH]2)CC1 (stereo unspecified)	·	-6%	-7%	·	i
Clc1ccc(CNC[C@H]2Cn3c(-c4cccc(Cl)c4)cnc3CO2)cc1	i	63µM*	45µM*	?	-14%[88.5 µM]
Cc1ccc(-c2cc(N3CCCN(C(=O)c4ccccc4C)CC3)n[nH]2)cc1C	i	32µM*	40µM*	?	?
CN1CCN(c2ccc3ncc(Nc4ccc(Cl)c(C(F)(F)F)c4)n3n2)CC1	i	79µM*	?	?	?
COc1ccccc1CN1CCNc2cnc(-c3ccccc3)cc2C1	i	79µM*	?	-15%[70.6 µM]	-3%[88.5 µM]
CCOC(=O)[C@H]1C[C@]2(CCCCN(CCO)C2=O)N(C(=O)c2cccc(C#N)c2)[C@H]1c1ccco1	·	-27%	?	·	·
